Compounds without any hit were thinned out: in the full panel of roughly 79,000, 15% have a hit. The source made the active and inactive calls. Rule as the data show it: active = growth inhibition above about 70%; inactive = the rest.
How the values were obtained:
[1] = NCI Yeast Anticancer Drug Screen. Data for the rad50 strain (AID 155);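 also: 0% = growth of vehicle-only cultures of the same strain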; conditions: S. cerevisiae rad50 strain growth inhibition; at 50.0 µM; hits give high values
Outline: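 Cells are treated with compound, grown, and their growth is then scored against vehicle-only cultures of the same repair-deficient yeast strain.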

[2] = NCI Yeast Anticancer Drug Screen. Data for the mec2-1 strain (AID 157); conditions: S. cerevisiae mec2-1 strain, at 50.0 µM, hits give high values
Outline: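 Strain: mec2-1 (DNA repair/cell cycle alteration). Compound exposure, then growth measured; inhibition expressed relative to vehicle.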

[3] = NCI Yeast Anticancer Drug Screen. Data for the sgs1 mgt1 strain (AID 161);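 also: 0% = growth of cultures given vehicle only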; conditions: S. cerevisiae sgs1 mgt1 strain, at 50.0 µM, hits give high values
Outline: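 Genetically altered yeast, compound exposure, growth inhibition relative to vehicle.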

[4] = NCI Yeast Anticancer Drug Screen. Data for the cln2 rad14 strain (AID 165);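 also: 0% = growth equal to vehicle treated cultures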; conditions: S. cerevisiae cln2 rad14 strain, at 50.0 µM, hits give high values
Outline: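 Compounds are applied to the cln2 rad14 yeast strain, and growth is then compared with that of vehicle-treated cultures to give inhibition.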

[5] = NCI Yeast Anticancer Drug Screen. Data for the bub3 strain (AID 167); conditions: S. cerevisiae bub3 mutant strain, at 50.0 µM, hits give high values
Outline: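 Part of a panel of yeast mutants defective in DNA damage repair or cell cycle regulation. Each strain is grown with compound, and inhibition is calculated relative to solvent-treated cultures.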

[6] = NCI Yeast Anticancer Drug Screen. Data for the mlh1 rad18 strain (AID 175); conditions: S. cerevisiae mlh1 rad18 strain growth inhibition; at 50.0 µM; hits give high values
Outline: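 Read-out is yeast growth inhibition, calculated against vehicle-only controls. The compound was applied to a strain engineered with DNA damage repair alterations.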

Measured: growth inhibition

CC1(C)COP(=S)(SCCC#N)OC1
inactive: [1] -38.8% | [2] -7.1% | [3] 0.95% | [4] -29.4% | [5] 12.8% | [6] -0.55%

CC1=C[C@H]2O[C@@H]3[C@H](OC(=O)CCl)[C@@H](O)[C@](C)(C2(COC(=O)CCl)CC1)[C@@]31CO1 (stereo partly specified)
active: [1] 91.8% | [2] 92.8% | [3] 92.7% | [4] 91.6% | [5] 92.2% | [6] 91.2%

CCN(CC)CCn1ccc2ccccc21
inactive: [1] -11.4% | [2] -18.4% | [3] -9.85% | [4] 17.3% | [5] -27.1% | [6] -5.95%

[C-]#[O+].[C-]#[O+].[C-]#[O+].[Mo].c1ccc(P(CC[PH+](CC[PH+](CC[PH+](c2ccccc2)c2ccccc2)c2ccccc2)c2ccccc2)c2ccccc2)cc1 (stereo unspecified)
inactive: [1] 30.8% | [2] 27.5% | [3] 43.4% | [4] 37.7% | [5] 32.5% | [6] 44.1%

O=C(O)/C=C/c1ccc(S(=O)(=O)F)cc1
inactive: [1] 36.4% | [2] -16% | [3] 16.6% | [4] 15.9% | [5] 34% | [6] 20.6%

O=c1cc(CCl)occ1O
inactive: [1] 7.35% | [2] 19.5% | [3] 20.6% | [4] -5.75% | [5] 16.1% | [6] 15.1%

CCOP(=O)(OCC)C(O)C(C)C (stereo unspecified)
inactive: [1] 3.5% | [2] 16.9% | [3] 5.2% | [4] -19.8% | [5] 7.5% | [6] 0.35%

CC1(C)C(=O)CC[C@@]2(C)C1=CC[C@@H]1[C@@H]2CC[C@@]2(C)[C@H]1CC[C@]2(C)O
inactive: [1] 5.75% | [2] -14.8% | [3] 11.6% | [4] -21% | [5] 3.8% | [6] 7.05%

OCCNC1CCCCC1
inactive: [1] 5.15% | [2] -1.65% | [3] -13.8% | [4] -1.8% | [5] 3.55% | [6] -16.1%

CCCCC(CC)CC1C(=O)NC(=S)NC1=O (stereo unspecified)
inactive: [1] -3.7% | [2] 5.55% | [3] -17.8% | [4] -37.1% | [5] -0.05% | [6] 6.35%

O=C(Cc1nc2ccccc2c(=O)n1-c1c(Cl)cccc1Cl)c1ccncc1
inactive: [1] 2.45% | [2] 7.95% | [3] 7.1% | [4] -25.6% | [5] -2.95% | [6] 18.9%

COC1C(OC(=O)c2ccc(C)[nH]2)C(O)C(Oc2ccc3c(O)c(NC(=O)c4ccc(O)c(CC=C(C)C)c4)c(=O)oc3c2Cl)OC1(C)C (stereo unspecified)
inactive: [1] 44.2% | [2] 25.9% | [3] 23.8% | [4] 50.6% | [5] 35.9% | [6] 33%

N#CS.N=C=S.O=N[O-].[Co+3].[NH-]CC[NH-].[NH-]CC[NH-]
inactive: [1] -6.55% | [2] 6.3% | [3] 8.25% | [4] -34% | [5] 50.7% | [6] 12.7%

CSC(SC)=C(C(=O)O)P(=O)(O)O
inactive: [1] -32.4% | [2] -3.05% | [3] -8.2% | [4] 19.1% | [5] -9.8% | [6] -16.6%

COC[C@H]1OC(=O)c2coc3c2[C@@]1(C)C1=C(C3=O)[C@@H]2CCC(=O)[C@@]2(C)C[C@H]1OC(C)=O
active: [1] 92.3% | [2] 93.3% | [3] 89.4% | [4] 89.1% | [5] 86.1% | [6] 88.8%

O=C1C(Br)=C(N2CC2)C(=O)C(Br)=C1N1CC1
active: [1] 96% | [2] 88% | [3] 90.5% | [4] 79.2% | [6] 97%
inactive: [5] 39%

NC(Cc1ccccc1)c1cccc2c1CCCC2 (stereo unspecified)
inactive: [1] 7.35% | [2] -7.3% | [3] -2.55% | [4] -21.8% | [5] 24.4% | [6] 40.5%

[O-][n+]1c2ccccc2nc2ccccc21
inactive: [1] 62.1% | [2] 34% | [3] 26.9% | [4] -9.55% | [5] 41.2% | [6] 55.7%

CC(=O)Nc1cccc([As+](C)(C)C)c1
inactive: [1] 14.3% | [2] 9.75% | [3] -2.8% | [4] -22.2% | [5] -3.35% | [6] 16.9%

CC(=O)c1cccc(S(=O)(=O)F)c1
inactive: [1] -9.7% | [2] -11.3% | [3] -3.25% | [4] 13% | [5] -14.9% | [6] -11.8%

C1CCC(NC2CCCC2)CC1
inactive: [1] 18% | [2] 47.1% | [3] 32.6% | [4] 59% | [5] 12.4% | [6] 13.1%

O=C(CCC1CCCCN1)Nc1ccc2c(c1)C(=O)c1ccc(NC(=O)CCN3CCCCC3)cc1C2=O (stereo unspecified)
inactive: [1] 6.2% | [2] 9.2% | [3] -1.9% | [4] 9.3% | [5] -12.6% | [6] 6.8%

NC(Cc1ccc(O)c(O)c1)c1ccccc1 (stereo unspecified)
inactive: [1] -12.1% | [2] 4.2% | [3] -2.55% | [4] -25.8% | [5] -7.75% | [6] -22.6%

C#[C][Sn]([CH2]CCC)([CH2]CCC)[CH2]CCC
active: [1] 99% | [2] 99.5% | [3] 99.2% | [4] 99.1% | [5] 99.3% | [6] 99.2%

CO[C@H]1C[C@H](O[C@H]2CC[C@@]3(C)[C@H](CC[C@@H]4[C@@H]3CC[C@]3(C)[C@@H](C5=CC(=O)OC5)CC[C@]43O)C2)O[C@H](C)[C@H]1O
inactive: [1] 33.2% | [2] 5.95% | [3] 17.8% | [4] 23.1% | [5] 14.6% | [6] -49%

CC(C)NC(=O)C(Cl)CCl (stereo unspecified)
inactive: [1] 13.7% | [2] 8.9% | [3] 18.3% | [4] 11.5% | [5] 2.8% | [6] 6.7%

CC(=O)Cc1ccc2c(c1)OCO2
inactive: [1] 13.2% | [2] -11.4% | [3] -0.35% | [4] 1.1% | [5] -16.9% | [6] 22.9%

Cc1cccc(C)c1NC(N)=S
inactive: [1] 3.85% | [2] 6.15% | [3] -10.6% | [4] -86.7% | [5] 6% | [6] 3.25%

CC(=O)OC1CCC2(C)C(=CCC3C4C/C(=C\N5CCCC5)C(=O)C4(C)CCC32)C1 (stereo unspecified)
inactive: [1] 51% | [3] 46.8%
active: [2] 99% | [4] 98.8% | [5] 97.2% | [6] 95.3%

O=C(O)c1cc(Cl)nc(Cl)c1
inactive: [1] -2.1% | [2] 22% | [3] 2.05% | [4] -26.2% | [5] 17.4% | [6] -14.8%

Cc1ccc2[nH]c(=S)n(-c3cccc(C(F)(F)F)c3)c(=O)c2c1
inactive: [1] 17.8% | [2] 6.35% | [3] 21.4% | [4] 20.7% | [5] 22.6% | [6] 16.5%

COc1cc(-c2ccc(N)c(OC)c2)ccc1N
inactive: [1] 26.7% | [2] 7.9% | [3] 20.2% | [4] 5.8% | [5] -2.45% | [6] 30.1%

O=S1(=O)OCCOS(=O)(=O)C1(Cl)Cl
inactive: [1] -32.6% | [2] -41.5% | [3] -18% | [4] -11.4% | [5] -31.6% | [6] -8.65%

NC(=O)C(Cl)c1ccccc1 (stereo unspecified)
inactive: [1] -17.2% | [2] -25.9% | [3] -24.8% | [4] -23.6% | [5] -23.9% | [6] -9.15%

O=C(NCCc1ccccn1)c1ccc2cc(C(=O)N3CC(CCl)c4ccc([N+](=O)[O-])cc43)[nH]c2c1 (stereo unspecified)
inactive: [1] 8.65% | [2] -2% | [3] 3.95% | [4] 12.4% | [5] 2.95% | [6] -76.3%

COC(=O)C1=COC(C)[C@H]2CN3CCc4c([nH]c5cc(OC)ccc45)C3CC12 (stereo partly specified)
inactive: [1] -0.6% | [2] -9.95% | [3] -7.65% | [4] 0.9% | [5] -12.8% | [6] -9.1%

CCCCCCCCSP(SCCCCCCCC)SCCCCCCCC
inactive: [1] -11.8% | [2] -0.1% | [3] -25.3% | [4] 2.7% | [5] 1.25% | [6] 0.9%

CC(=O)Oc1ccc(CCN(C)C2CC3CCC2(C)C3(C)C)cc1OC(C)=O (stereo unspecified)
inactive: [1] 51.4% | [2] 21.4% | [3] 46.2% | [4] -11.2% | [5] 6.1% | [6] 41%

Nc1nc(-c2cccc(S(=O)(=O)F)c2)cs1
inactive: [1] 42.5% | [2] 20.8% | [3] 55.5% | [4] 41.5% | [5] 51.1% | [6] 34.6%

O=C1NN2CCCN=C2c2cnccc21
inactive: [1] -12.3% | [2] 4.5% | [3] 11.4% | [4] -34.6% | [5] 27.6% | [6] -7.4%

COc1cc(C2c3[nH]c4ccccc4c3C[C@H]3COC(=O)N23)cc(OC)c1OC (stereo partly specified)
inactive: [1] 62.6% | [2] 15.3% | [3] 57.5% | [4] 24.4% | [5] 54% | [6] -10.2%

Reference: PubChem BioAssay (NCI)
